Compound activity from PubChem BioAssay.
Sampled rows, rich in hits. Any-hit rate of the full collection: about 10%.
Six1-Eya2 inh: inhibitors of human Six1/Eya2 interaction; Q15475+O00167; AID 651725; activity change, % (concentration not given with the values); actives 0.56% (n = 360,000); AlphaScreen GST-Six1/His-Eya2 binding, biochemical; hits give low values; in the data active = activity change below about -65%; inconclusive = mostly about -30% to -63%; also: % is scaled to controls: 0 for no effect and ±100 for the full control effect
Target sequence (O00167 whole entry, looked up): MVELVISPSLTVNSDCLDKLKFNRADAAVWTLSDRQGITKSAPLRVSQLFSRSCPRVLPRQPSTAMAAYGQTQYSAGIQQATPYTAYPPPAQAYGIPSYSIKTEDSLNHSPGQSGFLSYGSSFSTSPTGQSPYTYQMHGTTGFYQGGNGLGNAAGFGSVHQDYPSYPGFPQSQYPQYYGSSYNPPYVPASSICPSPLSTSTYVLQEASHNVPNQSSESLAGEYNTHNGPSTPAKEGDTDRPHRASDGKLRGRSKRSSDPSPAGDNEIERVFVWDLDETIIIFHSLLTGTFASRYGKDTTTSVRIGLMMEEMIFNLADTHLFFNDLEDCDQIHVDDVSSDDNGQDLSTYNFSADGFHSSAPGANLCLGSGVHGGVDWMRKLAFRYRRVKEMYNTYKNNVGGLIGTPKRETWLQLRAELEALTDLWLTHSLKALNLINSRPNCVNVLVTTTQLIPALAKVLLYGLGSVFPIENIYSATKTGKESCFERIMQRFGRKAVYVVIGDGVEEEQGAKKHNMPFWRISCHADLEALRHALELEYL
Target sequence (Q15475 whole entry, looked up): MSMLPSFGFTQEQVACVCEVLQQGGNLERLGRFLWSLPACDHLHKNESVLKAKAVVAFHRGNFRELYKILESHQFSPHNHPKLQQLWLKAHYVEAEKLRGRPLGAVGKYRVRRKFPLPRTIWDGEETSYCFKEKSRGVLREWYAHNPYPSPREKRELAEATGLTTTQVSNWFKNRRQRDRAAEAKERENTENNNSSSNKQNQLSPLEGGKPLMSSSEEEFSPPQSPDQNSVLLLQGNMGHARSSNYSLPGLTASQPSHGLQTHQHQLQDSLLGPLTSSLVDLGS
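Six1/Eya2 binding was read as AlphaScreen signal after compounds were pinned into GST-Six1 plus His-tagged Eya2 (5X stock 250/500 nM) in pH 8.0 Tris/NaCl/TCEP buffer, beads added, then incubated 1 h, 37 C, dark.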
JMJD2A Tudor: blocks the human JMJD2A Tudor domain. O75164. AlphaScreen JMJD2A-Tudor / H3K4me3 peptide binding. Potency, µM (highest dose often 114 µM), inactives show at the top dose activity change, negative = inhibition, most hits filed as inhibitors. actives 4.4% (n = 390,000); also: potency is read from the fitted curve at half-maximal effect; % is scaled to controls: 0 for no effect and ±100 for the full control effect; nearly all actives have a fitted effect of over 50% in size
G9a block: blocks human histone lysine methyltransferase G9a; Q96KQ7; G9a H3K9 monomethylation, AlphaScreen, 2 h; Potency, µM (doses to about 102 µM), without a hit: at the top dose activity, negative = inhibition, usual class: inhibitors; actives 8.8% (n = 350,000); AID 504332; also: potency is read from the fitted curve at half-maximal effect; % is scaled to controls: 0 for no effect and ±100 for the full control effect; nearly all actives have a fitted effect of over 75% in size
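Readings reflect AlphaScreen signal from monomethyl-H3K9 antibody detection. HMT at 20 nM; substrate b-H3K9 500 nM; cofactor SAM 20 uM; 2 h RT reaction; compounds tested as titrations in qHTS with 15 min preincubation.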
CtBP-E1A blk: blocks the CtBP interaction with E1A | actives 0.49% (n = 340,000) | activity change, % (test concentration not listed) | AlphaScreen GST-E1A/His-CtBP binding, 1536-well; hits give low values; in the data active = activity change below about -65%; inconclusive = mostly about -30% to -63%; also: % is scaled to controls: 0 for no effect and ±100 for the full control effect
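In 5 uL wells, 23 nL compound meets equimolar GST-E1A and His-CtBP (5X stock 125 nM each) for 2 h, 37 °C. Beads (5X, 50 ug/mL) then 1 h, 37 °C, dark.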
BAZ2B inh: BAZ2B (human) inhibition; AlphaScreen BAZ2B-H3K14Ac peptide displacement; actives 4.4% (n = 360,000); Potency, µM (series often up to 114 µM), inactives show top-dose activity change, negative = inhibition, most hits filed as inhibitors; Q9UIF8; also: potency is read from the fitted curve at half-maximal effect; % is scaled to controls: 0 for no effect and ±100 for the full control effect; nearly all actives have a fitted effect of over 60% in size
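BAZ2B (50 nM) with biotin-H3(5-23)K14Ac peptide (50 nM) in PBS pH 7.4, 0.01% Tween-20, preformed 30 min, then compound 30 min at room temperature; top concentration 110uM. AlphaScreen streptavidin donor/nickel chelate acceptor beads (10 ug/mL final), 20 min dark, signal read.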
HP1b binding inh: HP1-beta chromodomain-methylated histone interaction inhibition. AlphaScreen HP1-beta / biotin-H3K9me3 peptide binding. P83916. AID 540317. Potency, µM (titrated, usually from 114 µM), inactives show at the top dose activity change, negative = inhibition, actives largely listed as inhibitors. actives 0.56% (n = 390,000); also: potency is read from the fitted curve at half-maximal effect; nearly all actives have a fitted effect of over 70% in size
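HP1-beta protein (50 nM final) preincubated 30 min at room temperature with biotinylated H3(1-18)K9me3 peptide (50 nM) in PBS pH 7.4, 0.01% Tween-20, then compound added for 30 min. AlphaScreen streptavidin donor/nickel chelate acceptor beads (10 ug/mL final), 30 min dark, luminescence read.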
An asterisk follows results filed as active; ? = inconclusive; / = not tested or not shown; ! = repeats disagree; [ ] = remark or other dose. Unless noted, calls follow the shape of the dose curve; as a rule, active = well fitted inhibition curve with a large enough effect; inconclusive = small, poorly fitted or top-dose-only effect; inactive = no such curve, though single readings can be large or run the other way.

SMILES | Six1-Eya2 inh | JMJD2A Tudor | G9a block | CtBP-E1A blk | BAZ2B inh | HP1b binding inh
CC(C)NC(=O)C(C)N1CCN(S(=O)(=O)c2ccc3ccccc3c2)CC1 (configuration not stated) | 6.7 | 3.16µM* | 25.1µM* | 4.5 | 56.2µM* | 39.8µM*
CC1OC(OC2C(O)CC(OC3C(O)CC(OC4CCC5(C)C(CCC6C5CCC5(C)C(C7=CC(=O)OC7)CCC65O)C4)OC3C)OC2C)CC(O)C1O (configuration not stated) | / | / | 13.4%[59 µM] | / | / | /
c1ccc2c(c1)CSc1ccccc1C2C1=NCCN1 (configuration not stated) | 2.9 | -5.0% | 1.3%[59 µM] | 3.1 | -6.3% | 36.7%
Cc1cccc(N(CC(=O)NCCSc2ccc(Cl)cc2)S(=O)(=O)c2ccccc2)c1C | / | 4.5% | -49.8%[59 µM] | / | -1.3% | 40.6%
COc1cc2c(c(OC)c1OC)-c1ccc(O)c(=O)cc1[C@@H](N)CC2 | ? | 79.4µM* | -2.3%[12.7 µM] | -9.9 | 5.5% | 51.6%
O=C(Nc1nn[nH]n1)c1cccc([N+](=O)[O-])c1 | 3.5 | 22.4µM* | 25.1µM* | -8.6 | 79.4µM* | 19.6%
Cc1cc(/C=C2/C(=O)NC(=O)N(Cc3ccco3)C2=O)c(C)n1-c1ccccc1 | -10.5 | 50.1µM* | 10µM* | 2.7 | ? | 70.8µM*
O=C1NC(=O)N(c2ccccc2)C(=O)/C1=C/c1ccc(Sc2ccccc2)o1 | -4.4 | 56.2µM* | 10µM* | 1.4 | 50.1µM* | -0.4%
CCOP(=O)(/C(C#N)=C(\C)O)c1ccccc1 (configuration not stated) | -4.2 | ? | ? | / | -16.4% | 43.1%
CCCCC/C=C\C/C=C\C/C=C\C/C=C\CCCC(=O)NCCO | / | / | 33.5%[59 µM] | / | / | /
Cc1ccc(-n2c(/C=C/c3ccccc3)nc3ccccc3c2=O)cc1Cl | / | -4.3% | 9.8%[59 µM] | / | 2.5% | 16.9%
COc1cc(Br)cc(CN2CCN(C)CC2)c1O | 1.3 | -16.4% | ? | 7.3 | ? | 19.8%
CC1(C)C(O)CC(=O)[C@]2(C)C1CC(=O)[C@]1(C)C2CC[C@@]2(C)C(c3ccoc3)OC(=O)C3O[C@@]321 (some centres not stated) | / | / | -6.1%[2.33 µM] | / | / | /
N#Cc1cc2c(nc1SCC(=O)Nc1ccc(C(F)(F)F)cc1)C1CCN2CC1 | / | -4.1% | 5.2%[59 µM] | / | 0.0% | 35.6%
CCOC(=O)c1ncc2[nH]c3ccc(OCc4ccccc4)cc3c2c1COC | / | / | 12.5%[59 µM] | / | / | /
CCC(c1nnnn1-c1ccc(OC)cc1)N1CCC(n2c(=O)[nH]c3ccccc32)CC1 (configuration not stated) | -1.3 | / | / | 2.1 | / | /
COc1ccc(/C=C/C2=CCN(C)CC2)cc1 | -1.2 | -17.7% | 79.4µM* | / | -21.3% | 28.1%
COc1ccc(CN2C(=O)NC(=O)/C(=C/c3ccc([N+](=O)[O-])o3)C2=O)cc1 | / | / | 7.08µM* | / | 14.1µM* | /
CC(C)[N+](C)(C)CC(O)CN(c1ccccc1)c1ccccc1 (configuration not stated) | -3.0 | ? | -3.6% | 1.0 | -6.3% | 7.9%
COc1ccc(C(=O)NCCn2cc(SC(C)c3ccccc3)c3ccccc32)cc1OC (configuration not stated) | / | -28.4% | -39.1%[59 µM] | / | ? | 11.8%
O=c1cc(O)c2ccccc2[nH]1 | -3.4 | -5.6% | ? | -5.6 | -14.8% | 6.4%
C#CCNc1ccncc1S(=O)(=O)NC(=O)NC(C)C | 4.0 | 50.1µM* | ? | 2.4 | -9.0% | 24.3%
Cc1cccc(-n2c(CC3C(=O)Nc4ccc(C)cc43)nc3ccccc3c2=O)c1 (configuration not stated) | / | -30.5% | ? | / | -30.7% | 11.0%
Cn1c(=O)c2[nH]cnc2n(C)c1=O | -3.6 | -15.1% | 3.36µM*! | 1.0 | ? | -25.5%
COc1cc(N2CCOCC2)ccc1/C=C1\C(=O)NC(=O)N(Cc2ccc3c(c2)OCO3)C1=O | -3.1 | -31.4% | 39.8µM* | -4.3 | ? | -10.3%
SMILES | Six1-Eya2 inh | JMJD2A Tudor | G9a block | CtBP-E1A blk | BAZ2B inh | HP1b binding inh
C[C@@H]1O[C@@H](O[C@H]2C[C@@H](O)[C@@]3(CO)[C@H]4[C@H](O)C[C@]5(C)[C@@H](C6=CC(=O)OC6)CC[C@]5(O)[C@H]4CC[C@@]3(O)C2)[C@@H](O)[C@H](O)[C@H]1O | / | / | 20.9%[59 µM] | / | / | /
CC(=O)c1c(O)n(-c2cccc(Cl)c2)c(=O)[nH]c1=O (tested in a mixture with another compound) | -2.8 | -18.3% | 50.1µM* | -21.8 | -29.2% | 16.0%
CCOC(=O)CCCCCNC(=O)c1c(O)[nH]c(=O)[nH]c1=O | -1.4 | 79.4µM* | / | 2.7 | / | 4.4%
Cc1[nH]c2ccccc2c1C1=CCNCC1 | -10.6 | ? | 50.1µM* | 2.9 | ? | -9.0%
O=C(Nc1ccc2c(c1)OCO2)c1cccn(Cc2ccccc2)c1=O | / | -2.9% | -30.7%[59 µM] | / | -2.2% | 40.7%
CCC(C)n1c(O)c(C=NC(C)c2ccccc2)c(=O)[nH]c1=S (configuration not stated) | -5.3 | ? | / | -0.7 | -21.8% | 8.9%
Cc1[nH]n(-c2ccccc2)c(=O)c1C(c1cccc([N+](=O)[O-])c1O)c1c(C)[nH]n(-c2ccccc2)c1=O | -27.0 | 50.1µM* | 44.7µM* | -22.9 | 31.6µM* | ?
CN1CCN(P(=O)(c2ccccc2)c2nc3ccccc3s2)CC1 (configuration not stated) | 1.4 | -12.2% | -5.9% | 1.3 | -2.9% | 27.9%
C=CCSc1nc2c(c(-c3ccsc3)c1C#N)CN(C)CC2 | -6.7 | -32.4% | 15.8µM* | -13.7 | -36.5% | -3.4%
CN1C[C@H](CNC(=O)OCc2ccccc2)C[C@@H]2c3cccc4c3c(cn4C)C[C@H]21 | -7.8 | ? | 23.8µM*! | ? | 44.7µM* | -1.4%
C=CCN(C1=NCCN1)c1c(Cl)cccc1Cl | / | / | 6.4%[59 µM] | / | / | /
CCOP(=O)(C1=C(O)C(=O)C(C(C)(C)C)=CC1=O)c1ccccc1 (configuration not stated) | 2.6 | -20.8% | 56.2µM* | 3.7 | -23.8% | 17.3%
CN1CCc2cc(O)cc3c2C1Cc1ccc(O)c(O)c1-3 (configuration not stated) | / | / | 0.708µM* | / | / | /
COc1cc(N2CCOCC2)ccc1C=C1C(=O)NC(=O)NC1=O | -0.6 | -10.1% | 79.4µM* | -9.1 | -0.3% | -12.0%
O=C(c1ccncc1)N1CCC2(CC1)CN(Cc1ccccc1)C2 | / | / | 0.4%[12.7 µM] | / | / | /
Cc1ccc(-c2cc(C(F)F)n3ncc(C(=O)N4CCc5ccccc5C4)c3n2)cc1 | 10.0 | 24.1% | 4.9% | / | -2.3% | 79.2%
O=C(CCN1CCOCC1)Nc1ccc(Br)cc1C(=O)c1ccccc1 | -73.9* | -25.6% | 35.5µM* | -84.9* | -31.1% | 32.8%
NNS(=O)(=O)c1ccc(Sc2ccccn2)c([N+](=O)[O-])c1 | -0.6 | -20.5% | 39.8µM* | 4.3 | -13.7% | 31.2%
